Laboratory results from PubChem BioAssay AID1159580 (chemical genetic matrix, 2015).
“And” between values parts separate entries of the source, which are not always exact repeats. Identical values can stand only once. In all, about 5,500 compounds went through this assay and about 2,000 (36%) were called active. Not shown: some 18% with an inconclusive outcome. Rule as the data show it: active = normalized growth mostly below about 0.91 (no sharp cut-off); inconclusive = no clear call, values can overlap the other calls; inactive = mostly above about 0.92. The list shows a part of the results.

Test: chemical genetic growth profiling, strain panel (AID 1159580);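 also: tested at 20 µM; growth read once vehicle control cultures reached saturation at 30 °C; 1 = growth at the plate median or of vehicle wells; lower values mean less growth of the strain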
Conditions: S. cerevisiae deletion strains, growth OD

Measured: normalized growth

CC1(C)CC[C@]2(C(=O)O)CC[C@]3(C)C(=CCC4[C@@]5(C)CC[C@H](O)[C@@](C)(CO)C5CC[C@]43C)C2C1 (stereo partly specified)
inactive: locus YAL021C, strain ccr4, stronger effect = lower value 1 | locus YAL026C, strain drs2, stronger effect = lower value 1.02 | locus YAL030W, strain snc1, stronger effect = lower value 1.02 | locus YBL061C, strain skt5, stronger effect = lower value 1.01 | locus YBR009C, strain hhf1, stronger effect = lower value 1.02 | locus YBR021W, strain FUR4, stronger effect = lower value 1.11 | locus YBR023C, strain chs3, stronger effect = lower value 1.02 | locus YBR171W, strain sec66, stronger effect = lower value 1.04 | locus YBR229C, strain ROT2, stronger effect = lower value 1.02 | locus YBR231C, strain swc5, stronger effect = lower value 1.02 | locus YBR279W, strain paf1, stronger effect = lower value 1.02 | locus YCL011C, strain gbp2, stronger effect = lower value 1.03 | locus YCL016C, strain dcc1, stronger effect = lower value 1.03 | locus YCL029C, strain bik1, stronger effect = lower value 0.977 | locus YCL061C, strain MRC1, stronger effect = lower value 1.02 | locus YCL069W, strain vba3, stronger effect = lower value 1.03 | locus YCR088W, strain abp1, stronger effect = lower value 1.02 | locus YDL005C, strain med2, stronger effect = lower value 1.04 | locus YDL035C, strain GPR1, stronger effect = lower value 1.04 | locus YDL040C, strain nat1, stronger effect = lower value 1.05 | locus YDL074C, strain BRE1, stronger effect = lower value 0.981 | locus YDL101C, strain DUN1, stronger effect = lower value 1.02 | locus YDL134C, strain PPH21, stronger effect = lower value 1.1 | locus YDL185W, strain tfp1, stronger effect = lower value 0.946 | locus YDL192W, strain arf1, stronger effect = lower value 0.99 | locus YDR001C, strain nth1, stronger effect = lower value 1.02 | locus YDR069C, strain doa4, stronger effect = lower value 1.03 | locus YDR101C, strain arx1, stronger effect = lower value 1.01 | locus YDR137W, strain rgp1, stronger effect = lower value 1.04 | locus YDR159W, strain sac3, stronger effect = lower value 1.04 | locus YDR162C, strain NBP2, stronger effect = lower value 1.07 | locus YDR195W, strain ref2 1.08 | locus YDR297W, strain sur2, stronger effect = lower value 1.03 | locus YDR318W, strain mcm21, stronger effect = lower value 0.999 | locus YDR334W, strain swr1, stronger effect = lower value 1.03 | locus YDR335W, strain msn5, stronger effect = lower value 1.02 | locus YDR388W, stronger effect = lower value 0.994 | locus YDR392W, strain spt3, stronger effect = lower value 1.01 | locus YDR502C, strain sam2, stronger effect = lower value 0.999 | locus YEL003W, strain gim4, stronger effect = lower value 1.02 | locus YEL037C, strain rad23, stronger effect = lower value 1.02 | locus YEL061C, strain CIN8 (second series), stronger effect = lower value 1.02 | locus YEL061C, strain CIN8, stronger effect = lower value 1 | locus YER015W, strain faa2, stronger effect = lower value 1.02 | locus YER016W, strain bim1, stronger effect = lower value 1.03 | locus YER110C, stronger effect = lower value 0.987 | locus YER111C, strain swi4, stronger effect = lower value 1.02 | locus YER155C, strain BEM2 (second series), stronger effect = lower value 1.03 | locus YER155C, strain BEM2, stronger effect = lower value 1.01 | locus YER167W, strain BCK2, stronger effect = lower value 1.02 | locus YFR010W, strain ubp6, stronger effect = lower value 1.02 | locus YGL078C, strain dbp3, stronger effect = lower value 0.994 | locus YGL167C, strain pmr1, stronger effect = lower value 1.03 | locus YGL173C, strain kem1, stronger effect = lower value 1.03 | locus YGL227W, strain vid30, stronger effect = lower value 1.03 | locus YGL240W, strain doc1, stronger effect = lower value 1.01 | locus YGL248W, strain PDE1, stronger effect = lower value 1.03 | locus YGL253W, strain hxk2, stronger effect = lower value 1.02 | locus YGR078C, strain PAC10, stronger effect = lower value 1.03 | locus YGR135W, strain pre9, stronger effect = lower value 1.01 | locus YGR229C, strain SMI1, stronger effect = lower value 1.02 | locus YGR252W, strain gcn5, stronger effect = lower value 1.02 | locus YHR013C, strain ard1, stronger effect = lower value 1.06 | locus YHR027C, strain rpn1, stronger effect = lower value 1.02 | locus YHR030C, strain SLT2, stronger effect = lower value 0.989 and 1.03 | locus YHR079C, strain IRE1 (second series), stronger effect = lower value 0.999 | locus YHR079C, strain IRE1, stronger effect = lower value 1.02 | locus YHR094C, strain hxt1, stronger effect = lower value 1 | locus YHR129C, strain ARP1, stronger effect = lower value 1 | locus YHR142W, strain chs7, stronger effect = lower value 1.03 | locus YHR200W, strain rpn10, stronger effect = lower value 1.01 | locus YIL066C, strain RNR3, stronger effect = lower value 1.03 | locus YIL073C, strain SPO22, stronger effect = lower value 1 | locus YIL125W, strain kgd1, stronger effect = lower value 0.99 | locus YIR030C, strain dcg1, stronger effect = lower value 1.04 | locus YJL092W, strain hpr5, stronger effect = lower value 1.03 | locus YJL095W, strain BCK1 (second series), stronger effect = lower value 1.02 | locus YJL095W, strain BCK1, stronger effect = lower value 1.04 and 0.98 | locus YJL115W, strain asf1, stronger effect = lower value 1.03 | locus YJL129C, strain trk1, stronger effect = lower value 1.02 | locus YJL134W, strain LCB3, stronger effect = lower value 0.995 | locus YJL154C, strain vps35, stronger effect = lower value 1.02 | locus YJL164C, strain tpk1, stronger effect = lower value 1.05 | locus YJL166W, strain qcr8, stronger effect = lower value 1.02 | locus YJL168C, strain set2, stronger effect = lower value 0.998
active: locus YGL086W, strain mad1, stronger effect = lower value 1.24 [resistant]
